# Source: PMC4081100, “A DNA-binding-site landscape and regulatory network analysis for NAC transcription factors in Arabidopsis thaliana”
# Key:
# Experiment in all cases: universal protein binding microarray (PBM); transcription factors of Arabidopsis thaliana; high values mean tight binding
# [1] = biological target: T1, GST-ANAC019 NAC domain (Arabidopsis thaliana, UniProt Q9C932 14-162); conditions: protein: recombinant; tags: GST; chain copies: 2; dsDNA, one strand shown
# T1 sequence: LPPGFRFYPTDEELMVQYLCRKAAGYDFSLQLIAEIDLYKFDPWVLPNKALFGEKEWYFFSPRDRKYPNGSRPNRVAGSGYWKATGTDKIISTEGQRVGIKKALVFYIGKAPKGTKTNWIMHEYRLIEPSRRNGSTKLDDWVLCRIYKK
# Method in brief: (§1)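 For zinc-finger proteins, zinc acetate was added while GST-tagged NAC-domain, full-length or DNA-binding-domain proteins were induced in cells. Purification used glutathione–Sepharose 4B, and quantification used A280 or anti-GST western blot. Custom all-10-mer Agilent 4 × 180K arrays, made double-stranded by primer extension, each received a protein at 200 to 500 nM final in duplicate. Scoring covered gapped and ungapped 8-mers, with binding given as the normalised enrichment score (E-score).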
# [2] = biological target: T2, GST-ANAC092(1-285) full length (Arabidopsis thaliana, UniProt Q9FKA0 1-285); conditions: protein: recombinant; tags: GST; chain copies: 2; dsDNA, one strand shown
# T2 sequence: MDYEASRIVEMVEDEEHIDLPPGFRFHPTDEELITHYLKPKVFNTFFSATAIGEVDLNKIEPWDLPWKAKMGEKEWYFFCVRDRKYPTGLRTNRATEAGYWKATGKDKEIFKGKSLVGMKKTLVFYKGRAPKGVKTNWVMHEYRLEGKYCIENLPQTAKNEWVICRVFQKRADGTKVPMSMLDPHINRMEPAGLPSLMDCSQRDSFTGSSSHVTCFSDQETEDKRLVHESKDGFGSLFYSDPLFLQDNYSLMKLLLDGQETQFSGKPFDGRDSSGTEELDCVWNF
# Method in brief: as §1
# [3] = biological target: T3, GST-NTL8 NAC domain (Arabidopsis thaliana, UniProt Q9XIN7 14-156); conditions: protein: recombinant; tags: GST; chain copies: 2; dsDNA, one strand shown
# T3 sequence: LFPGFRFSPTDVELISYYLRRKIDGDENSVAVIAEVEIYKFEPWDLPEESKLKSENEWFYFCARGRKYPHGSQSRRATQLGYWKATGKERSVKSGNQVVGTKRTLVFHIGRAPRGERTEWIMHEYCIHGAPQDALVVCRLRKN
# Method in brief: as §1
# [4] = biological target: T4, GST-SND1(1-203) (Arabidopsis thaliana, UniProt Q9LPI7 1-203); conditions: protein: recombinant; tags: GST; chain copies: 2; dsDNA, one strand shown
# T4 sequence: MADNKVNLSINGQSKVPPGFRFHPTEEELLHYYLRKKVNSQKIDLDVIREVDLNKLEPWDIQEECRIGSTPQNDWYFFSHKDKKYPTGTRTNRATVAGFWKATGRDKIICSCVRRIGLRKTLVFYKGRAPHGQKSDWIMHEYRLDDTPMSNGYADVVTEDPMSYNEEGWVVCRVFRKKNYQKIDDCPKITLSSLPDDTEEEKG
# Method in brief: as §1
# [5] = biological target: GST-WRKY1(266-371) (Arabidopsis thaliana, UniProt Q9SI37 266-371); conditions: protein: recombinant; tags: GST; dsDNA, one strand shown
# Sequence of GST-WRKY1(266-371) (Q9SI37 266-371): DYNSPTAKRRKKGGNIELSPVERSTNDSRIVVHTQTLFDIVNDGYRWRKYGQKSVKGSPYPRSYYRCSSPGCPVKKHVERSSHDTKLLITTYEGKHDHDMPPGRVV
# Method in brief: as §1
# [6] = biological target: T5, GST-ANAC092(1-176) (Arabidopsis thaliana, UniProt Q9FKA0 1-176); conditions: protein: recombinant; tags: GST; chain copies: 2; dsDNA, one strand shown
# T5 sequence: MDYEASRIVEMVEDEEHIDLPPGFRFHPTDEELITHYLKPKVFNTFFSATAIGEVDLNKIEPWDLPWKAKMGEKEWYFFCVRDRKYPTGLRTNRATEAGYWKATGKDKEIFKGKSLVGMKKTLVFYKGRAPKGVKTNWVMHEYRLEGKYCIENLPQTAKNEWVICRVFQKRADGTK
# Method in brief: as §1
# [7] = biological target: GST-NTL6(1-168) (Arabidopsis thaliana, UniProt Q9SCK6 1-168); conditions: protein: recombinant; tags: GST; chain copies: 2; dsDNA, one strand shown
# Sequence of GST-NTL6(1-168) (Q9SCK6 1-168): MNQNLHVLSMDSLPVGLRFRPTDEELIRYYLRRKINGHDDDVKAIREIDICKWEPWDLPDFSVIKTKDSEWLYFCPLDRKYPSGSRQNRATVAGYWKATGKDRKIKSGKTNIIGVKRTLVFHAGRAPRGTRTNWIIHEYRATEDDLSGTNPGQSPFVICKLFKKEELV
# Method in brief: as §1
# [8] = biological target: T6, GST-NAP(1-166) (Arabidopsis thaliana, UniProt O49255 1-166); conditions: protein: recombinant; tags: GST; chain copies: 2; dsDNA, one strand shown
# T6 sequence: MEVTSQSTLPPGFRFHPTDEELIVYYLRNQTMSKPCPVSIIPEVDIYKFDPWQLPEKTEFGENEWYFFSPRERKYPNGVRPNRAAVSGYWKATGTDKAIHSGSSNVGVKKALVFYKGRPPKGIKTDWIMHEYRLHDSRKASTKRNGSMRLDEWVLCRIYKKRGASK
# Method in brief: as §1
# [9] = biological target: T7, GST-ANAC055(1-171) (Arabidopsis thaliana, UniProt Q9LDY8 1-171); conditions: protein: recombinant; tags: GST; chain copies: 2; dsDNA, one strand shown
# T7 sequence: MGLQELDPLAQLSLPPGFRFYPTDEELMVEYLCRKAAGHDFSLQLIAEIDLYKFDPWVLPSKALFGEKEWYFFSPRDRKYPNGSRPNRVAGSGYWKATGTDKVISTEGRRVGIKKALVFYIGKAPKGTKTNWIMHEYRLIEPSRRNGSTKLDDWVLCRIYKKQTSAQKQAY
# Method in brief: as §1
# [10] = biological target: T8, GST-NST2(1-184) (Arabidopsis thaliana, UniProt Q9M274 1-184); conditions: protein: recombinant; tags: GST; chain copies: 2; dsDNA, one strand shown
# T8 sequence: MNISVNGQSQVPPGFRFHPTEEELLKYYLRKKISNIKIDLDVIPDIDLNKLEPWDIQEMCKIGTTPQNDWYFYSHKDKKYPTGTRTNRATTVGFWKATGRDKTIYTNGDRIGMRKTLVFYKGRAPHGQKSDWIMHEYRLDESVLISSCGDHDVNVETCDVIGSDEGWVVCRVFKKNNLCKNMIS
# Method in brief: as §1
# [11] = biological target: T9, GST-ATAF1 NAC domain (Arabidopsis thaliana, UniProt Q39013 7-158); conditions: protein: recombinant; tags: GST; chain copies: 2; dsDNA, one strand shown
# T9 sequence: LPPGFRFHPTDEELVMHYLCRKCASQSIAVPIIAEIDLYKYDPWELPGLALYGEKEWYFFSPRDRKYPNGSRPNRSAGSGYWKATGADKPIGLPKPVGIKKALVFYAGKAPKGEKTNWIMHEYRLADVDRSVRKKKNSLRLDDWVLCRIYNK
# Method in brief: as §1
sequence,measurement,setting,value
GGGGTCAA,binding signal,[1],0.133 E-score
same,binding signal,[2],0.101 E-score
same,binding signal,[3],0.154 E-score
same,binding signal,[4],0.0652 E-score
same,binding signal,[5],0.481 E-score
GGGGAAAC,binding signal,[6],0.177 E-score
same,binding signal,[7],0.17 E-score
same,binding signal,[1],0.152 E-score
same,binding signal,[2],0.217 E-score
same,binding signal,[8],0.12 E-score
same,binding signal,[3],0.412 E-score
same,binding signal,[4],0.209 E-score
CACGCGAA,binding signal,[6],0.343 E-score
same,binding signal,[7],0.17 E-score
same,binding signal,[9],0.0997 E-score
same,binding signal,[2],0.402 E-score
same,binding signal,[10],0.188 E-score
same,binding signal,[3],0.0576 E-score
same,binding signal,[4],0.213 E-score
CGAAGGAA,binding signal,[6],0.176 E-score
same,binding signal,[7],0.473 E-score
same,binding signal,[9],0.0644 E-score
same,binding signal,[11],0.057 E-score
same,binding signal,[2],0.0784 E-score
same,binding signal,[8],0.0729 E-score
same,binding signal,[10],0.17 E-score
same,binding signal,[3],0.459 E-score
same,binding signal,[4],0.3 E-score
CTGTTGAC,binding signal,[6],0.105 E-score
same,binding signal,[1],0.107 E-score
same,binding signal,[2],0.0644 E-score
same,binding signal,[4],0.0669 E-score
same,binding signal,[5],0.48 E-score
GGGGGAAA,binding signal,[6],0.117 E-score
same,binding signal,[7],0.314 E-score
same,binding signal,[1],0.12 E-score
same,binding signal,[2],0.139 E-score
same,binding signal,[3],0.472 E-score
same,binding signal,[4],0.147 E-score
AGCGTTGA,binding signal,[7],0.0737 E-score
same,binding signal,[2],0.0576 E-score
same,binding signal,[10],0.0637 E-score
same,binding signal,[4],0.0527 E-score
same,binding signal,[5],0.401 E-score
CGTCAAAG,binding signal,[6],0.0844 E-score
same,binding signal,[1],0.0986 E-score
same,binding signal,[2],0.149 E-score
same,binding signal,[10],0.102 E-score
same,binding signal,[4],0.199 E-score
same,binding signal,[5],0.427 E-score
CGTAGTCA,binding signal,[1],0.0805 E-score
same,binding signal,[11],0.117 E-score
same,binding signal,[4],0.161 E-score
same,binding signal,[5],0.405 E-score
GTCAAAGA,binding signal,[9],0.078 E-score
same,binding signal,[2],0.0725 E-score
same,binding signal,[10],0.053 E-score
same,binding signal,[4],0.167 E-score
same,binding signal,[5],0.469 E-score
AGTCTACG,binding signal,[1],0.0568 E-score
same,binding signal,[4],0.115 E-score
same,binding signal,[5],0.401 E-score
TCAGTCAA,binding signal,[11],0.0626 E-score
same,binding signal,[3],0.0655 E-score
same,binding signal,[4],0.0688 E-score
same,binding signal,[5],0.473 E-score
AATTGACT,binding signal,[7],0.0713 E-score
same,binding signal,[9],0.0891 E-score
same,binding signal,[11],0.141 E-score
same,binding signal,[2],0.0602 E-score
same,binding signal,[10],0.125 E-score
same,binding signal,[4],0.0673 E-score
same,binding signal,[5],0.46 E-score
CCTTTGAC,binding signal,[3],0.0589 E-score
same,binding signal,[4],0.101 E-score
same,binding signal,[5],0.475 E-score
CTTGACCC,binding signal,[3],0.0908 E-score
same,binding signal,[4],0.0887 E-score
same,binding signal,[5],0.477 E-score
ACCGTTGA,binding signal,[6],0.112 E-score
same,binding signal,[2],0.205 E-score
same,binding signal,[8],0.132 E-score
same,binding signal,[4],0.123 E-score
same,binding signal,[5],0.404 E-score
AGTCAGAA,binding signal,[2],0.0656 E-score
same,binding signal,[8],0.0823 E-score
same,binding signal,[10],0.119 E-score
same,binding signal,[4],0.101 E-score
same,binding signal,[5],0.416 E-score
